# Screens from PubChem BioAssay.
# The full list was thinned out, with hits kept by preference.
# Shiga toxin inh = blocks Shiga toxin action in Vero cells; hit rate 9.2% among 290,000; inhibition, % at 38.7 µM; AID 2315; Vero cells, Shiga toxin protein synthesis inhibition reporter; in the data active = inhibition mostly above about 28%, no sharp cut-off; inactive = mostly below about 43%
# LmPK inhibitor = blocks Leishmania mexicana pyruvate kinase activity | purified LmPK, Kinase-Glo ATP luminescence, 1 h | Potency, µM (titrated, usually from 57.5 µM), usual class: inhibitors | hit rate 0.37% among 290,000 | AID 1721
#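 Screened at intermediate enzyme activity to detect both inhibitors and activators: LmPK at 0.1 nM, with a 0.5 nM enzyme column as activation reference. PEP 0.5 mM, ADP 0.1 mM; ATP detected by luminescence after 1 h.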
# TbPYK inhibitor = inhibitors of Trypanosoma brucei pyruvate kinase; TbPYK enzyme, Kinase-Glo Plus ATP luminescence, 45 min; Potency, µM (titrated, usually from 76.8 µM), actives largely listed as inhibitors; hit rate 0.12% among 410,000; AID 624173; also: nearly all actives have a fitted effect of over 50% in size
#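 Luminescence from Kinase-Glo Plus, added after a 45-minute room-temperature reaction, served as the end-point read-out. The enzyme and substrate were preincubated with compound before ADP (130 uM final) initiated turnover. Concentration-effect curves came from normalized qHTS data.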
# CHX counter = counter-screen for Shiga toxin inhibitors: cycloheximide protein synthesis inhibition. cell reporter, cycloheximide protein synthesis inhibition counterscreen. max response, %. hit rate 12% among 300,000. AID 2314; in the data active = max response mostly above about 13%, no sharp cut-off; inactive = mostly below about 14%; also: read at 38.3 µM for the half of the compounds with a filed dose
# FBPA Giardia inh = inhibitors of Giardia lamblia fructose-1,6-bisphosphate aldolase; A8B2U2; purified Giardia FBPA; Potency, µM (doses to about 59.6 µM), actives largely listed as inhibitors; hit rate 0.71% among 290,000; also: nearly all actives have a fitted effect of over 55% in size
# Target sequence (A8B2U2 whole entry, looked up): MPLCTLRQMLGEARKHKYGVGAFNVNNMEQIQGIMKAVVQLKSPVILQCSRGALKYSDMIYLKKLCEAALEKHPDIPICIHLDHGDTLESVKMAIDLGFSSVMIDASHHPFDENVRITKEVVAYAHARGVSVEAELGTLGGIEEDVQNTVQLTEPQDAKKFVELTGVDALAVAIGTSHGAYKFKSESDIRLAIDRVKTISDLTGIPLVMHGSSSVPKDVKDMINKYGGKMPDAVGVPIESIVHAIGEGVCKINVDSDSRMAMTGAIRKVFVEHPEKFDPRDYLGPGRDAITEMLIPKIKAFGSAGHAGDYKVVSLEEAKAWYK
#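 40 nM FBPA preincubated 10 min at RT with compound (up to 57.5 uM final), then substrate plus GAPDH/TPI/NAD/arsenate coupling and diaphorase/resazurin added. Fluorescence read after 20 min at RT, 525/598 nm.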
# RE007 growth inh = less growth of the S. pombe RE007 Vpr strain; S. pombe RE007 Vpr strain, BacTiter-Glo ATP luminescence, 24 h; Potency, µM (titrated, usually from 92.2 µM), most hits filed as inhibitors; hit rate 0.21% among 360,000; active = well fitted falling curve with a large enough effect; inconclusive = small, poorly fitted or top-dose-only effect; inactive = no such curve, though single readings can be large or run the other way; also: nearly all actives have a fitted effect of over 50% in size
#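 Fission yeast strain RE007, carrying one chromosomally integrated HIV-1 vpr copy, was seeded at OD 0.01 in PMG+AL medium with 23 nL pinned compound. After 24 h at 30 °C and 99% humidity, viability was read by BacTiter-Glo luminescence.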
# Hits are given with their value; . = inactive; ? = inconclusive; / = not tested or not shown; [ ] = another dose, or the depositor's remark. Unless noted, calls follow the shape of the dose curve; as a rule, active = well fitted curve in the direction sought with a large enough effect; inconclusive = small, poorly fitted or top-dose-only effect, or another doubt; inactive = no such curve, though single readings can be large; an effect the other way counts as inactive or inconclusive.
SMILES,Shiga toxin inh,LmPK inhibitor,TbPYK inhibitor,CHX counter,FBPA Giardia inh,RE007 growth inh
O=C(O)c1nc(-c2ccccc2)n(-c2cccc(C(F)(F)F)c2)n1,.,.,.,.,.,.
COc1ccc(-c2nnc(SCC#N)o2)cc1,.,.,.,15,.,.
Cc1ccc(-c2cn3nc(N4CCCC(C(=O)NCc5ccccc5F)C4)sc3n2)cc1 (configuration not stated),/,/,.[15.4 µM],/,/,/
Cc1oc2cc(O)cc(O)c2c(=O)c1-c1ccc2c(c1)OCCCO2,116,.,.,34,.,.
CCNC(=O)[C@H]1CCCN1C(=O)[C@H](CCCN=C(N)N)NC(=O)[C@H](CC(C)C)NC(=O)[C@H](CC(C)C)NC(=O)[C@@H](Cc1ccc(O)cc1)NC(=O)[C@H](CO)NC(=O)[C@@H](Cc1c[nH]c2ccccc12)NC(=O)[C@H](Cc1cnc[nH]1)NC(=O)[C@@H]1CCC(=O)N1,/,/,.,/,/,/
CN1C(=C2C(=O)OC(C)(C)OC2=O)Sc2ccccc21,117,.,.,44,.,.
O=C(N/N=C\c1c(F)c(F)c(F)c(F)c1F)c1ccc(-c2ccccc2)cc1,.,.,.,.,.,.
Cc1cccc(/C=N\NC(=O)c2sccc2-n2cccc2)c1,114.4,.,.,64.5,.,.
OCc1c(OCc2cccc(F)c2)ccc2ccccc12,/,.,.,25,.,.
CC1CCc2nc(/C(C#N)=C/c3cccnc3)sc2C1 (configuration not stated),145,.,.,52,.,.
CCCC(=O)Nc1nnc(S(=O)(=O)N(C)Cc2ccc(Cl)cc2)s1,/,/,.[15.4 µM],/,/,/
CN(C(=S)NC(=O)c1ccccc1Br)C1CCCCC1,.,.,.,.,.,.
CC(C)Oc1ccc(CNC(=O)CCCN2C(=O)c3cccnc3Oc3ccc(Cl)cc32)cc1,/,/,.[15.4 µM],/,/,/
Cc1nn(C)cc1S(=O)(=O)Nc1ccc2c(c1)OCCO2,69.3,.,.,71.6,.,.
O=C(COc1ccc2ccccc2c1Br)NCc1ccccn1,57.4,.,.,23.2,.,?
CC(=O)NCC(=O)OCC(=O)c1ccc2ccccc2c1,.,.,.,.,.,.
CC(C)(C)NC(=S)Nc1ccc(Nc2ccccc2)cc1,46,.,.,19,.,.
CCOC(=O)c1cnc(SCc2nc(N)nc(Nc3ccc(F)cc3)n2)nc1N,.,.,.,9.5,.,.
O=C1C(c2c(O)[nH]c3ccccc23)=Nc2ccccc21,.,?,.,.,.,.[18.4 µM]
CCC(=O)Nc1sc2c(c1C(=O)Nc1ccc(Br)cc1)CCCCC2,/,/,.,/,/,/
COc1cnn(-c2ccc(C)cc2)c(=O)c1SCc1ccccc1,84,.,.,38,.,.
O=C1CCn2nc(-c3ccc(Cl)cc3)cc2N1,79,.,.,44,.,.
CC1CCC/C(=N\NC(=O)Nc2ccccc2)C1 (configuration not stated),53.3,.,.,26.6,.,.
CC(C)[C@H](NC(=O)[C@H](CC(=O)O)NC(=O)CNC(=O)[C@@H](N)CCCN=C(N)N)C(=O)O,.,/,/,.,.,/
O=[N+]([O-])c1cc(-c2nc(-c3cccnc3)no2)ccc1NCc1ccccc1,/,/,.,/,/,/
SMILES,Shiga toxin inh,LmPK inhibitor,TbPYK inhibitor,CHX counter,FBPA Giardia inh,RE007 growth inh
CCOC(=O)N1CCC(NC(=O)c2ccc3c(c2)sc2nc(-c4cccc(OC)c4)cn23)CC1,.,.,/,.,.,/
CCOC(=O)COn1c(=O)c(-c2cc3ccccc3o2)[n+]([O-])c2ccccc21,172.2,.,.,72.0,.,.
NC(=O)c1ccc(-n2nc(C(F)(F)F)c3c2CCCC3)cc1,.,.,.,19.0,.,.
COc1cccc(CC(=O)Nc2nc3ccccc3[nH]2)c1,.,.,.,24,.,.
O=[N+]([O-])c1ccc(Cl)c(/C=N/N2CCN(Cc3ccccc3Cl)CC2)c1,.,.,.,.,.,.
COc1ccc(OCC(=O)NNC(=O)C(=O)Nc2ccccc2)cc1,/,/,.,/,/,.
CCOCCn1c(COc2ccc(C)cc2)nc2ccccc21,40.2,.,.,37.1,.,.
O=C1/C(=C/c2ccc(F)cc2)Oc2cc(OC(=O)N3CCOCC3)ccc21,.,.,.,.,.,.
O=C(COC(=O)c1ccc(NC(=O)C2CC=CCC2C(=O)O)cc1)c1ccccc1 (configuration not stated),75,.,.,36,.,.
CC(C)c1ccc(C(=O)Nc2cccc3cccnc23)cc1,/,/,.,/,/,/
CCOC(=O)c1c(NC(C)=O)c2c3c(sc2n1Cc1nc(-c2ccccc2Cl)oc1C)CCCC3,/,/,.,/,/,/
CN1CCSc2ccc(C(=O)NCc3ccccc3)cc21,24.6,.,?,10.0,.,.
COc1cccc2c1O/C(=N\O)C(C(=O)Nc1cccc(Br)c1)C2 (configuration not stated),79.6,.,.,33.1,.,.
CCc1c(C)nc2nncn2c1Nc1cccc(C)c1,/,/,.,/,/,/
Cc1ccc(C(=O)OCC(=O)c2cc(C)n(CC3CCCO3)c2C)cc1 (configuration not stated),107.5,.,.,40.0,.,.
COc1ccccc1OCC(=O)NCC1(N2CCOCC2)CCCCC1,/,/,.,/,/,/
O=C1c2ccccc2C(=O)N1c1ccc(Cc2ccncc2)cc1,.,.,.,14.8,.,.
C=C(c1ccccc1)c1ccc(N(C)C)cc1,.,.,.,.,.,.
O=C(CC1(CC2=NS(=O)(=O)c3ccccc3N2)CCCC1)NCCc1ccccc1,.,.,.,8.5,.,.
Cc1ccc(NC(=O)CCC(=O)Nc2ccc(C)cc2)cc1,.,.,.,.,.,.
Nc1ccc2nc(SCc3ccccc3F)sc2c1,87,.,.,71,.,.
O=C(N/N=C/c1cn(-c2ccccc2)nc1-c1cccs1)c1ccccc1F,83,.,.,20,.,.
COc1cccc(C(=O)Nc2ccc(NC(=O)c3ccc(C(C)(C)C)cc3)cc2)c1,/,/,.,/,/,/
O=C(/C=C/c1ccc2c(c1)OCO2)NCCSCc1ccc(Cl)cc1Cl,.,.,.,.,.,.
CCCn1c(-c2ccc(F)cc2)nc2c(NCCN(C(C)C)C(C)C)nc(C)nc21,/,/,/,/,.,/
SMILES,Shiga toxin inh,LmPK inhibitor,TbPYK inhibitor,CHX counter,FBPA Giardia inh,RE007 growth inh
CC(C)NC(=O)CC(=O)Nc1ccc2nc3n(c(=O)c2c1)CCCCC3,/,/,.,/,/,/
Cc1cc(C(=O)COC(=O)c2cccc(NS(C)(=O)=O)c2)c(C)n1CC1CCCO1 (configuration not stated),/,/,.,/,/,.
O=C(Nc1nc2ccc(F)cc2s1)C1=NN(c2ccccc2)C(=O)CC1,66.7,.,.,35.1,.,.
c1ccc2c(c1)nc(Nc1ccc(N3CCCCC3)cc1)c1nncn12,.,.,.,15.2,.,.
Cc1cc(C)c(NC(=O)c2cc(S(=O)(=O)N3CCC4(CC3)OCCO4)ccc2F)c(C)c1,/,/,.,/,/,/
COc1ccc(NC(=O)c2cccc(F)c2)cc1Cl,57,.,.,20,.,.
CCOC(=O)c1cc(C#N)c(Oc2cccc(C(F)(F)F)c2)nc1-c1ccccc1,.,.,.,.,.,.
COc1cccc2cc(C(=O)Oc3ccccc3)c(=O)oc12,.,.,.,.,.,.
COc1ccccc1N=NC1C(=O)N(C(N)=S)N=C1C (configuration not stated),/,.,.,.,?,?
COc1ccc(/C=N/NC(=O)c2ccn[nH]2)cc1COc1ccc([N+](=O)[O-])c(C)c1,55.1,.,.,34.7,.,.
O=S(=O)(NCc1cn2ccccc2n1)c1cccs1,53,.,.,29,.,.
